{"source": "PubChem BioAssay AID1347046", "about": "(National Center for Advancing Translational Sciences (NCATS), 2019)", "note": "The campaign covered roughly 1,400 compounds. About 940 (67%) were called active. Roughly 27% stayed inconclusive and do not appear here. Calls follow the shape of the full dose curve. The set was probably picked from earlier hits. Not all results are given here.", "data": [{"target": "Atrial natriuretic peptide receptor 2 (Homo sapiens) (UniProt P20594)", "sequence (P20594 whole entry, looked up)": "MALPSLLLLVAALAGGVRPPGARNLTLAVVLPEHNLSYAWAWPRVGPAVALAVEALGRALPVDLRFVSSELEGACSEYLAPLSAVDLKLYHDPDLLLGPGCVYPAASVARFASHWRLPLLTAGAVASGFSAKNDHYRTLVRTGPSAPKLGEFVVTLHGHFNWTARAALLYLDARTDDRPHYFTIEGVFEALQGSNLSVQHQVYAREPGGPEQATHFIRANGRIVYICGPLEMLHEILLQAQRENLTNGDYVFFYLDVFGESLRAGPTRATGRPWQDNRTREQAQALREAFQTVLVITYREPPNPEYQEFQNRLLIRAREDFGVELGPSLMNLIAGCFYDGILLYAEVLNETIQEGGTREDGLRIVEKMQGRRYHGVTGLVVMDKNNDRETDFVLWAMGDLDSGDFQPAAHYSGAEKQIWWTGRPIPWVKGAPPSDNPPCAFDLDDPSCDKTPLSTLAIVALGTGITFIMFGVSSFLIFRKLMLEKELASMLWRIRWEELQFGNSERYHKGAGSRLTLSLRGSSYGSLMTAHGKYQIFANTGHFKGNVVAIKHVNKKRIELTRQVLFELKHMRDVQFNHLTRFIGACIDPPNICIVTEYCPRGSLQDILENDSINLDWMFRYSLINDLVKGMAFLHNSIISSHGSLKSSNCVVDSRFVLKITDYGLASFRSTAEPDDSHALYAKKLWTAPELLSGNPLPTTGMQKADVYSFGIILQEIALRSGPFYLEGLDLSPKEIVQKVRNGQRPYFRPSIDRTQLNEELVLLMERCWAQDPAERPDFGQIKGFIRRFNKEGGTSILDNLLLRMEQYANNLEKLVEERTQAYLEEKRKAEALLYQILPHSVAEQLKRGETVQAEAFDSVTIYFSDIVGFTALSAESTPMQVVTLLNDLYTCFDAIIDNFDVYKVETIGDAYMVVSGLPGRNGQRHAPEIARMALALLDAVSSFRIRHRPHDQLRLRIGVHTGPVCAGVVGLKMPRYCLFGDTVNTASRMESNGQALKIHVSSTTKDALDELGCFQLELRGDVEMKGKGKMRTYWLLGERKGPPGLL", "assay": "Natriuretic polypeptide receptor (hNpr2) antagonism - Subtype selectivity assay; also: nearly all actives have a fitted effect of over 70% in size; also: potency is read from the fitted curve at half-maximal effect", "conditions": "HEK293 hNpr2 GloSensor cGMP luminescence, CNP-stimulated; series mostly up to 57.6 µM", "protocol": "F. Fan, B. F. Binkowski, B. L. Butler, P. F. Stecha, M. K. Lewis, K. V. Wood, Novel genetically encoded biosensors using firefly luciferase. ACS Chem Biol 3, 346-351 (2008).\nPROTOCOL TABLE (as described by Inglese J, Shamu CE and Guy RK. 2007) SEQUENCE No. (e.g., 1, 2, 3, etc.); PARAMETER (e.g., Cells, Incubation, Reagent, etc.); VALUE and DESCRIPTION. 1. Cells. Seed 1500 HEK293 cGMP-sensor cells expressing hNpr2 per well in 4uL into Greiner 1536-well white/solid bottom high base, TC plates. 2. Incubation. Incubate plated cells at 37C in 5% CO2, 95% RH overnight. 3. Reagent. Add 1uL per well GloSensor reagent from Promega (2% final concentration) or CO2 independent media vehicle control to respective columns of Greiner 1536-well plates. 4. Incubation. Incubate plated cells at ambient temperature for 2 h., protect from light. 5. Compounds. Library compounds and DMSO vehicle control added at 23nL per well, transferred by Pin Tool. 6. Incubation. Incubate plated cells for 30 min. at ambient temperature, protect from light. 7. Detector. GloSensor baseline pre-read luminescence measured using CCD-based camera (Viewlux). 8. Compound. Add 1uL of hNppC peptide to 1 nM final concentration to stimulate hNpr2 or CO2 independent media as vehicle control. 9. Incubation. Incubate treated cells at ambient temperature for 20 min., protect from light. 10. Detector. GloSensor post-hNppC luminescence measured using CCD-based camera (Viewlux). NOTES (numbers refer to Sequence numbers above) 1. HEK293 cells expressing hNpr2 and GIP/pGS-40F were grown to 85-95% confluence (48-72 h) in T175 culture flasks (CO2 independent media supplemented with 10% FBS, 1% Pen/Strep antibiotics, and 1 ug/mL puromycin). Trypsinize and harvest cells from T175 culture flasks and filter through 40 um cell strainer. Cells counted with Invitrogen Countess (30,000,000 - 50,000,000 cells/flask). Cells diluted to a final concentration of 375 cells/uL in CO2 independent media and a Millipore multidrop used to dispense 1500 cells per well (4uL/well) into 13 1536-well Greiner White/Solid bottom, high base tissue-culture treated (TC) plates and one Aurora 1536-well Black/Clear bottom, low base, TC plate (for visual inspection of cell health throughout the duration of the assay). 2. Cells incubated for 24 h. at 37C in 95% RH incubator with metal lid having gas-exchange holes. 3. Prepare GloSensor Reagent (Promega): Reconstitute GloSensor luciferase substrate by adding 8.2mL Hepes buffer to 250mg substrate, mix well, protect from light and stored at -80C. Prepare a fresh 12% GloSensor solution in CO2 independent supplemented plating media (see above). Mix well and store at ambient temperature, protected from light. 1uL 12% GloSensor Luciferase Reagent added (2% final concentration) to respective columns of 13 x 1536-well Greiner plate with BioRaptr, 1uL CO2 independent plating media added to respective columns as vehicle control with BioRaptr. 4. Cells incubated for 2 h. at ambient temperature, protected from light with metal lid having gas-exchange holes. 5. 23nL of library compounds or DMSO vehicle control transferred to 13 Greiner white/solid bottom high base, TC plates in 11 interplate 1:3 titrations (see Yasgar, A. et al. 2008) with Pintool. 6. Cells incubated for 30-50 min. at ambient temperature protected from light with metal lid having gas-exchange holes. 7. Read cellular baseline GloSensor luminescence in presence of test library compounds on the ViewLux [Exposure = 10 s.; Gain = High; Speed = Slow; and Binning = 2X.] 8. hNppC peptide agonist solution prepared at 1 mM (in H2O) stock concentration. From this a working dilution was prepared at 6 nM in CO2 Independent media. 1uL of 6 nM hNppC agonist (1 nM final concentration) or CO2 Independent media vehicle control dispensed into respective columns of 13 x Greiner 1536-well white/solid bottom, tissue culture plates with BioRaptr. 9. Cells incubated for 20 min. at ambient temperature, protected from light with metal lid having gas-exchange holes. 10. […]", "values": [{"compound": "O=[S+]1([O-])NCC2(CCCN(Cc3ccc(C(F)(F)F)cc3)C2)Oc2ncccc21", "note": "(centres undefined)", "Potency": "15.3 µM (active)"}, {"compound": "Cc1cccc(CN2CCc3nc(C(=O)Nc4ccc(Cl)cc4)oc3CC2)c1", "Potency": "12.5 µM (active)"}, {"compound": "O=C(NCc1nnc2cc(-c3nc(C4CC4)no3)ccn12)c1ccc(F)cc1Cl", "Potency": "13.7 µM (active)"}, {"compound": "O=C(c1ccc(F)cc1Cl)N1CCC(n2cc(-c3nc(-c4ccccc4)no3)nn2)C1", "note": "(centres undefined)", "Potency": "5.44 µM (active)"}, {"compound": "CCN(CCCNC(=O)c1nnn2cc(-c3ccccc3)[nH]c(=O)c12)c1ccccc1", "Potency": "inactive"}, {"compound": "Cc1nc(-c2ccncc2)ncc1C(C)Nc1ncnc(C)c1C", "note": "(centres undefined)", "Potency": "17.2 µM (active)"}, {"compound": "COc1ccc(OCC2(C)COc3ccc(C(=O)Nc4cccnc4)cc3N2)cc1", "note": "(centres undefined)", "Potency": "35.3 µM (active)"}, {"compound": "CN(Cc1csc(-c2ccccc2)n1)c1cc(C2CC(O)C2)nc(N)n1", "note": "(centres undefined)", "Potency": "3.85 µM (active)"}, {"compound": "CCc1ccc(C(=O)N2CCN(c3cc(-c4ccc(F)cc4)[nH]n3)CC2)cc1", "Potency": "21.7 µM (active)"}, {"compound": "O=C(NCC1CC1)c1nc2c(o1)CCN(Cc1cccc(F)c1F)CC2", "Potency": "28 µM (active)"}, {"compound": "CC1(C(=O)NCc2ccc3c(c2)OCO3)CCc2cnc(NCc3ccccc3)nc21", "note": "(centres undefined)", "Potency": "35.3 µM (active)"}, {"compound": "O=C(c1ccccn1)N1CC(Oc2ccc(-c3noc(C4CC4)n3)cc2)C1", "Potency": "19.3 µM (active)"}, {"compound": "Cc1ccc(OCc2nc(C3CCN(C(=O)CCc4nc5ccc(Cl)cc5[nH]4)CC3)no2)cc1", "Potency": "24.3 µM (active)"}, {"compound": "COc1ccc(C(=O)N2CCC(n3cc(-c4nc(C(C)C)no4)nn3)CC2)cc1F", "Potency": "inactive"}, {"compound": "COc1ccc(C2Cn3nnc(C(=O)N4CCN(C(=O)c5cccc(Cl)c5)CC4)c3CO2)cc1", "note": "(centres undefined)", "Potency": "15.3 µM (active)"}, {"compound": "Cc1ccc2c(c1)nc1n2[C@@H](CNS(=O)(=O)c2ccccc2)COC1", "Potency": "31.4 µM (active)"}, {"compound": "O=C1Nc2ccccc2CN(Cc2ccccc2)C12CCNCC2", "Potency": "17.2 µM (active)"}, {"compound": "O=C(c1ccc(Cl)cc1)N1CCCC(n2cc(-c3nc(-c4ccccc4)no3)nn2)C1", "note": "(centres undefined)", "Potency": "21.7 µM (active)"}, {"compound": "Cc1nn2c(c1-c1ccccc1-c1ccccc1)N(CC1CC1)CCC2", "Potency": "3.14 µM (active)"}, {"compound": "CC(C)(C)c1csc(NC(=O)c2ccc3c(c2)OCCN(C2CCC2)C3)n1", "Potency": "35.3 µM (active)"}, {"compound": "O=C(c1ccc2cc[nH]c2c1)N1CCC2(CC1)N=C(c1ccc(Cl)cc1)NO2", "Potency": "21.7 µM (active)"}, {"compound": "COc1ccc(CCNC(=O)c2noc(-c3ccc(C)cc3)n2)cc1OC", "Potency": "21.7 µM (active)"}, {"compound": "COc1ccc(CN2C(=O)CO[C@H]3CN(Cc4ccc5c(c4)OCO5)C[C@H]32)cc1", "Potency": "31.4 µM (active)"}, {"compound": "CN1CCN(C(=O)C(C)(C)Oc2nn(Cc3cccc(Cl)c3)c3ccccc23)CC1", "Potency": "19.8 µM (active)"}, {"compound": "COc1ccc(CC(=O)N2CCC(Cc3nc(-c4ccccc4)no3)CC2)cc1OC", "Potency": "15.3 µM (active)"}, {"compound": "COc1ccc(-c2noc(CC3CCN(C(=O)Cc4ccc(OC)c(OC)c4)CC3)n2)cc1", "Potency": "5.44 µM (active)"}, {"compound": "COc1cccc(-c2noc(CC3CCN(C(=O)c4ccc(F)cc4)CC3)n2)c1", "Potency": "6.11 µM (active)"}, {"compound": "COc1ccccc1Nc1cnc2ccc(N(C)Cc3cccnc3)nn12", "Potency": "28 µM (active)"}, {"compound": "Cc1c[nH]c(CN2CCCC(CCc3ccc(F)cc3F)C2)c(C)c1=O", "note": "(centres undefined)", "Potency": "3.85 µM (active)"}, {"compound": "O=C1c2cnc(-c3ccc(Cl)cc3)nc2OCCN1Cc1ccccc1", "Potency": "35.3 µM (active)"}, {"compound": "COc1cccc(NC(=O)Cn2c(N(C)Cc3ccccc3)nc(C)cc2=O)c1", "Potency": "12.2 µM (active)"}, {"compound": "O=C1NCN(Cc2ccc(Cl)cc2)C12CCN(Cc1ccccc1)CC2", "Potency": "19.3 µM (active)"}, {"compound": "COc1cccc(CNC(=O)Cn2c(N(C)Cc3ccccc3)nc(C)cc2=O)c1OC", "Potency": "27.3 µM (active)"}, {"compound": "Cc1ccc(C(=O)N2CCN(c3cc(-c4ccc(Cl)cc4)[nH]n3)CC2)c(C)c1", "Potency": "9.68 µM (active)"}, {"compound": "O=C(c1ccc(F)cc1F)N1CCN(c2cc(-c3ccc(Cl)cc3)[nH]n2)CC1", "Potency": "19.3 µM (active)"}, {"compound": "CC(C)c1cc(C(=O)N2CCC(n3cc(-c4ccccn4)nn3)CC2)n(C)n1", "Potency": "19.3 µM (active)"}, {"compound": "COc1ccc(-c2noc(CC3CCN(C(=O)CC4CCCCC4)CC3)n2)cc1", "Potency": "12.2 µM (active)"}, {"compound": "O=C(c1ccccc1)N1CCNc2cnc(Nc3cccc(C(F)(F)F)c3)nc2C1", "Potency": "28 µM (active)"}, {"compound": "Cc1ccc2nc(C3CCCN(Cc4ccc(C#N)cc4)C3)[nH]c(=O)c2c1", "note": "(centres undefined)", "Potency": "24.3 µM (active)"}, {"compound": "Cc1cc(N2CCCC(Cn3cc(Cc4ccccc4)nn3)C2)nc(N)n1", "note": "(centres undefined)", "Potency": "9.68 µM (active)"}, {"compound": "CN(C)CCNC(=O)C(C)(C)Oc1nn(Cc2cccc(Cl)c2)c2ccccc12", "Potency": "31.4 µM (active)"}, {"compound": "O=C(c1cc(F)ccc1Cl)N1CCN(c2cc(-c3ccc(F)cc3)[nH]n2)CC1", "Potency": "24.3 µM (active)"}, {"compound": "CC1=NS(=O)(=O)N(C)C=C1C(=O)OCc1nc(-c2ccc(C)cc2)no1", "Potency": "13.7 µM (active)"}, {"compound": "C1CCC(COCCc2noc(C3CNC3)n2)C1", "Potency": "21.7 µM (active)"}, {"compound": "O=C(c1ccccc1)N1CCC(C(=O)N2CCC(Cc3nc(-c4ccc(F)cc4)no3)CC2)CC1", "Potency": "19.3 µM (active)"}, {"compound": "OC1(Cc2cc(-c3ccccc3)no2)CCN(c2ncncn2)CC1", "Potency": "8.62 µM (active)"}, {"compound": "O=c1[nH]c(C2CCCN(Cc3ccccn3)C2)nn1-c1ccc(Cl)cc1", "note": "(centres undefined)", "Potency": "10.9 µM (active)"}, {"compound": "O=C(Cc1c[nH]c2ncc(-c3ccccc3F)cc12)N1CCOCC1", "Potency": "15.7 µM (active)"}, {"compound": "Cc1noc(C)c1-c1cc(-c2ccccc2Oc2ccccc2)cn2cncc12", "Potency": "11.1 µM (active)"}]}]}
